From paper PMC4336329 (PLoS ONE, 2015)
Screen size: about 310,000 compounds; about 14,000 (4.5%) showed an effect of 50% or more. The effect is printed as a negative number. Only a selection was taken, and strong results are over-represented in it overall.

Each compound was assayed against human ether-à-go-go-related gene (hERG) potassium channel (human, UniProt Q12809) (assay: primary screen, population patch clamp on CHO cells stably expressing hERG; higher = less effect of the substance).
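Also: peak tail current of the secondary pulse compared with the same well before compound.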

human ether-à-go-go-related gene (hERG) potassium channel, sequence (Q12809 whole entry, looked up): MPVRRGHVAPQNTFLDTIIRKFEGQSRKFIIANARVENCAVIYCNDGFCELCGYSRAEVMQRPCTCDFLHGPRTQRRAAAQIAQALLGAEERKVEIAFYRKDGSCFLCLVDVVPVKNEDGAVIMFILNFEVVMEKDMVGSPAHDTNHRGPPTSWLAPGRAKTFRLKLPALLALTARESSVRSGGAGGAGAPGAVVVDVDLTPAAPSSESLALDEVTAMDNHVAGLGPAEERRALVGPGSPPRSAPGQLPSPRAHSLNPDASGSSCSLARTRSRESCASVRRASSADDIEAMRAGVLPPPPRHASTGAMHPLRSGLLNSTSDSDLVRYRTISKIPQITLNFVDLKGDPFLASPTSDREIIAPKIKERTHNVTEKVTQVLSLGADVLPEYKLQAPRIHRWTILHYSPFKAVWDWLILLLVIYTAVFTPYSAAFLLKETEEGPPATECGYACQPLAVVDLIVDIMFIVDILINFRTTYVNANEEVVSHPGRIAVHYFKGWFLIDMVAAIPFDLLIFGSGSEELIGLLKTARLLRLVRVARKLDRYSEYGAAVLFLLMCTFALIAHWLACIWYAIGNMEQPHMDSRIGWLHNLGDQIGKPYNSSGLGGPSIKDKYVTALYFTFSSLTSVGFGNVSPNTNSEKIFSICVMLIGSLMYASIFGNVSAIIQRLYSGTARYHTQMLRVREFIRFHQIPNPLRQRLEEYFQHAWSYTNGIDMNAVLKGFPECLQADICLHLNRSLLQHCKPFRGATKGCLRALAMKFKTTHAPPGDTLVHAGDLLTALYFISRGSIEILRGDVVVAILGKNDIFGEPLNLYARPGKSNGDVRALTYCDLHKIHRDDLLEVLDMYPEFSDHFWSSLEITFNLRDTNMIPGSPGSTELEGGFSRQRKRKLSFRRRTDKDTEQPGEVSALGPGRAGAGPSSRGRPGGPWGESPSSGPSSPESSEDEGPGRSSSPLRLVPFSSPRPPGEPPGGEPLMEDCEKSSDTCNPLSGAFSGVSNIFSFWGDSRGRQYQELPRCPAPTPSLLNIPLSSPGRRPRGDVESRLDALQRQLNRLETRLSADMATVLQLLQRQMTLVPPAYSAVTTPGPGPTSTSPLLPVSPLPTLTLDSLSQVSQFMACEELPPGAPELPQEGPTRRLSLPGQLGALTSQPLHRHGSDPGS

Question: Which “hERG current change (%, negative = inhibition) at 10uM” value does the source give for `CCOC(=O)C1=C(N)Oc2cc(O)ccc2C1c1cccc([N+](=O)[O-])c1` (centres unmarked) here?
Answer: -11.3%

Question: With `Cc1cc(C)cc(NC(=O)CSc2nc3c(c(=O)n2C)SC(C)C3)c1` (centres unmarked) as the compound, how does the “hERG current change (%, negative = inhibition) at 10uM” value read?
Answer: 3.64%

Question: Which “hERG current change (%, negative = inhibition) at 10uM” value does the source give for `OC(COc1ccc2ccccc2c1)CN1CCCC1` (centres unmarked) here?
Answer: -19.1%

Question: Which “hERG current change (%, negative = inhibition) at 10uM” value does the source give for `O=C(Cn1ncc2c([nH]c3ccccc32)c1=O)NCCc1ccccc1` here?
Answer: 3.06%

Question: `Clc1ccc(-n2nnnc2-c2cnc3ccccc3c2-c2ccccc2)cc1` was tested. Which “hERG current change (%, negative = inhibition) at 10uM” value did it give?
Answer: 1.26%

Question: For `C=CCOc1ccccc1CNCCNC(=O)c1nonc1N.Cl`, which “hERG current change (%, negative = inhibition) at 10uM” value is on record?
Answer: -22.8%

Question: For `COc1cccc(OCCCCN2CC(C)OC(C)C2)c1.O=C(O)C(=O)O` (centres unmarked), which “hERG current change (%, negative = inhibition) at 10uM” value is on record?
Answer: -4.73%

Question: Which “hERG current change (%, negative = inhibition) at 10uM” value does the source give for `CCCn1cc(CN2CCCC(CNC(=O)c3ccc(F)cc3)C2)c(C)n1` (centres unmarked) here?
Answer: -25.5%

Question: For `Cc1cccc(CC2SC(N)=NC2=O)c1.Cl` (centres unmarked), which “hERG current change (%, negative = inhibition) at 10uM” value is on record?
Answer: 19.9%

Question: How did the “hERG current change (%, negative = inhibition) at 10uM” value turn out when `O=C(CN1C(=O)NC2(CCCc3ccccc32)C1=O)NCc1cccs1` (centres unmarked) was run?
Answer: 6.2%

Question: With `CC(C)CCNc1nc(N)c([N+](=O)[O-])c(N2CCCCCC2)n1` as the compound, how does the “hERG current change (%, negative = inhibition) at 10uM” value read?
Answer: 12.1%

Question: For `CCn1cc(/C=C(\NC(=O)c2ccccc2Cl)C(=O)N2CCOCC2)c2ccccc21`, which “hERG current change (%, negative = inhibition) at 10uM” value is on record?
Answer: -2.35%

Question: `COc1ccc(NC(C)=O)c(C)c1` was tested. Which “hERG current change (%, negative = inhibition) at 10uM” value did it give?
Answer: 18.2%

Question: `O=C(NCc1ccc(Cl)cc1)c1cc2c(s1)CS(=O)(=O)C2` was tested. Which “hERG current change (%, negative = inhibition) at 10uM” value did it give?
Answer: -15.1%

Question: With `CCn1c(SCC(=O)Nc2ccccc2C)nc2nc3c(cc2c1=O)COC(C)(C)C3` as the compound, how does the “hERG current change (%, negative = inhibition) at 10uM” value read?
Answer: -21.4%

Question: With `CCOC(=O)c1cc(CC)sc1NC(=O)CN1CCN(C(=O)c2ccco2)CC1` as the compound, how does the “hERG current change (%, negative = inhibition) at 10uM” value read?
Answer: -67.2%

Question: For `O=C(Nc1ncccc1O)c1ccc(Cl)c(S(=O)(=O)N2CCCCC2)c1`, which “hERG current change (%, negative = inhibition) at 10uM” value is on record?
Answer: -16.1%

Question: How did the “hERG current change (%, negative = inhibition) at 10uM” value turn out when `COc1ccc(NC(=O)c2ccc(-c3csc(C)n3)cc2)cc1` was run?
Answer: 18.5%

Question: `Cc1ccc(C)c(C(=O)CCC(=O)Nc2cccnc2)c1` was tested. Which “hERG current change (%, negative = inhibition) at 10uM” value did it give?
Answer: 7.26%

Question: `COc1ccccc1CNCc1ccc(C)cc1.O=C(O)C(=O)O` was tested. Which “hERG current change (%, negative = inhibition) at 10uM” value did it give?
Answer: -6.14%

Question: Which “hERG current change (%, negative = inhibition) at 10uM” value does the source give for `COc1ccc(NC(=O)c2cccc3cccnc23)cc1S(N)(=O)=O` here?
Answer: 29.2%

Question: With `CS(=O)(=O)N(CC(O)Cn1c2ccccc2c2ccccc21)c1cccc2ccccc12` (centres unmarked) as the compound, how does the “hERG current change (%, negative = inhibition) at 10uM” value read?
Answer: 0.652%

Question: `Cc1ccc(NS(=O)(=O)c2ccc3oc(=O)ccc3c2)cc1Cl` was tested. Which “hERG current change (%, negative = inhibition) at 10uM” value did it give?
Answer: 3.79%

Question: `O=[N+]([O-])c1ccc(N2CCNCC2)c(Cl)c1` was tested. Which “hERG current change (%, negative = inhibition) at 10uM” value did it give?
Answer: -6.48%

Question: Which “hERG current change (%, negative = inhibition) at 10uM” value does the source give for `NC(=O)c1ccc(Oc2ccc(C(N)=O)cc2)cc1` here?
Answer: 17.5%

Question: For `COc1ccc(N2CCN(C(=O)CSc3nc4c(c(=O)n(C)c(=O)n4C)n3C(C)C)CC2)cc1`, which “hERG current change (%, negative = inhibition) at 10uM” value is on record?
Answer: -50.2%

Question: `Cc1ccc(/C=C/C(=O)Nc2cc(S(=O)(=O)N3CCOCC3)ccc2N2CCOCC2)cc1` was tested. Which “hERG current change (%, negative = inhibition) at 10uM” value did it give?
Answer: -43.2%

Question: With `O=C(c1ccccc1F)N(Cc1cccs1)C1CCS(=O)(=O)C1` (centres unmarked) as the compound, how does the “hERG current change (%, negative = inhibition) at 10uM” value read?
Answer: 21.9%

Question: With `COc1ccc(C(CNC(=O)C(=O)Nc2ccc3c(c2)OCO3)N2CCN(C)CC2)cc1` (centres unmarked) as the compound, how does the “hERG current change (%, negative = inhibition) at 10uM” value read?
Answer: -50.9%

Question: Which “hERG current change (%, negative = inhibition) at 10uM” value does the source give for `CN1c2ccccc2Oc2nnc(Cl)cc21` here?
Answer: -5.87%

Question: For `Cc1ccc2c(c1)nnn2C1CCN(CC(=O)Nc2ccccc2N2CCOCC2)CC1`, which “hERG current change (%, negative = inhibition) at 10uM” value is on record?
Answer: -69.8%

Question: `Cc1cccn2c(=O)c(C=O)c(N3CCN(c4ccccc4)CC3)nc12` was tested. Which “hERG current change (%, negative = inhibition) at 10uM” value did it give?
Answer: -55.4%

Question: How did the “hERG current change (%, negative = inhibition) at 10uM” value turn out when `O=[N+]([O-])c1ccc(N2CCN(S(=O)(=O)c3ccccc3)CC2)c2cccnc12` was run?
Answer: -76.8%

Question: `C=CCNC(=S)Nc1ccc(N(C)C)cc1` was tested. Which “hERG current change (%, negative = inhibition) at 10uM” value did it give?
Answer: -6%

Question: Which “hERG current change (%, negative = inhibition) at 10uM” value does the source give for `Cc1ccc(P(=O)(OCCN2CCOCC2)C(C)(C)C)o1` (centres unmarked) here?
Answer: -4.4%

Question: With `Cc1nn(Cc2ccc(Cl)cc2)c2sc(C(=O)OCC(N)=O)cc12` as the compound, how does the “hERG current change (%, negative = inhibition) at 10uM” value read?
Answer: -52.1%

Question: For `Cc1c(N/C=C/C(=O)C(F)(F)F)c(=O)n(-c2ccccc2)n1C`, which “hERG current change (%, negative = inhibition) at 10uM” value is on record?
Answer: 20.2%

Question: With `CCCCc1cc(=O)oc2c(C)c(OCC(=O)N3CCC(C(=O)O)(c4ccccc4)CC3)ccc12` as the compound, how does the “hERG current change (%, negative = inhibition) at 10uM” value read?
Answer: 6.82%

Question: For `CN(C)c1ccc(/C=C/c2cc[n+](C)cc2)cc1.[I-]`, which “hERG current change (%, negative = inhibition) at 10uM” value is on record?
Answer: 2.73%

Question: With `O=C1NC2NC(=O)N([N+](=O)[O-])C2N1` (centres unmarked) as the compound, how does the “hERG current change (%, negative = inhibition) at 10uM” value read?
Answer: 14.6%

Question: With `COc1ccc(OCC(O)CN(C)C(=O)C(C)Oc2ccccc2)cc1` (centres unmarked) as the compound, how does the “hERG current change (%, negative = inhibition) at 10uM” value read?
Answer: 6.31%

Question: Which “hERG current change (%, negative = inhibition) at 10uM” value does the source give for `Clc1ccc(-c2nnc3sc(Cc4cccs4)nn23)c(Cl)c1` here?
Answer: -55.7%

Question: How did the “hERG current change (%, negative = inhibition) at 10uM” value turn out when `COc1ccc(NC(=O)CN2CCC(C(=O)c3ccc(C)cc3)CC2)c(OC)c1` was run?
Answer: -29.8%

Question: With `CC(C)C(=O)Nc1nnc(Cc2c[nH]c3ccccc23)s1` as the compound, how does the “hERG current change (%, negative = inhibition) at 10uM” value read?
Answer: 28%
